From PubChem BioAssay AID624305 (National Center for Advancing Translational Sciences (NCATS), 2012)
Inconclusive results are not listed. Entries that show only a call come without a potency. Activity calls are given as the source filed them. The call rests on the fitted dose curve; in most records, active means well fitted activation curve with a large enough effect; inconclusive means small, poorly fitted or top-dose-only effect; inactive means no such curve, though single readings can be large or run the other way.

Experiment: qHTS assay for re-activators of p53 using a Luc reporter: Hit Validation; further: nearly all actives have a fitted effect of over 75% in size
Details: p53-responsive luciferase reporter cells, luminescence, H1299 line expressing heat-sensitive Ala138Val p53; series mostly up to 46.1 µM
In short: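 Hit confirmation with a 1:5 dilution series, at 37 deg C for 24 hrs, in H1299 cells co-expressing temperature-sensitive p53-A138V and p53-responsive luciferase. Nocodazole served as control; luminescence read after 10 min with detection reagent.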
Potency means the concentration at half of the fitted maximal effect.

SMILES | Potency
Clc1ccc(Nc2nc(-c3cccs3)cs2)nc1 | 4.11 µM (active)
O=C(Oc1c(Cl)cc(Cl)c2cccnc12)c1cccc([N+](=O)[O-])c1 | inactive
Cc1ccc2nc(N3C(=O)C(O)=C(C(=O)c4ccc(C)o4)C3c3ccco3)sc2c1 (stereo not drawn) | inactive
Cc1nn(-c2ccccc2)c(C)c1/C=N/Nc1nc2ccccc2[nH]1 | 0.731 µM (active)
O=C(N/N=C\c1cc(Cl)ccc1O)c1ccc(S(=O)(=O)N2CCCCC2)cc1 | inactive
Cc1nc(NCCc2ccccc2)c2nnn(Cc3ccccc3Cl)c2n1 | inactive
CN(C)c1ccc(N=Cc2nc(-c3ccccc3)oc2OC(=O)c2cccc(Cl)c2)cc1 | 2.06 µM (active)
O=C(CCS(=O)(=O)c1ccccc1)Nc1ccc(-c2nc3ccccc3s2)cc1 | 0.651 µM (active)
O=C(/C=C/Nc1ccccc1C(=O)O)c1cccs1 | inactive
Cc1cccc(-n2c(O)c(C=Nc3ccccc3N)c(=O)[nH]c2=O)c1 | inactive
CC1C(=O)CCN(C(C)(C)C)C1C (stereo not drawn) | inactive
NC(=O)c1cc2ccc(O)cc2oc1=Nc1ccccc1 | inactive
CCN1C(=S)SC(=O)C1=C1C=C(C)N(CCO)C(C)=C1 | 1.3 µM (active)
CCOC(=O)c1ccc2ncc(C(=O)OCC)c(NCc3ccco3)c2c1 | inactive
O=C(Nc1nc(-c2cccs2)cs1)c1ccc([N+](=O)[O-])o1 | 20.6 µM (active)
COc1cc(NC(=O)CSCc2ccc(Cl)cc2)c(C(=O)O)cc1OC | inactive
Cc1cc(C)cc(NC(=O)c2sc3nc(C)cc(C)c3c2N)c1 | 11.6 µM (active)
COc1ccc(C2SCCN2C(=S)Nc2ccc(Cl)cc2)cc1 (stereo not drawn) | inactive
Oc1cccc2c(NC(=S)Nc3ccc(OC(F)F)cc3)cccc12 | inactive

SMILES | Potency
O=C(CSc1ccccc1)Nc1ccc(-c2nc3ccccc3[nH]2)cc1 | inactive
Cc1c(C(=O)OC2CCC(C)CC2)[nH]c2c1C(=O)CCC2 (stereo not drawn) | 1.16 µM (active)
Cc1ccc(-c2nnc(SCc3ccccc3F)o2)cc1 | 1.3 µM (active)
O=C(CC1CCCCC1)NCc1ccc(Cl)cc1 | 11.6 µM (active)
Cc1cccc(NC(=S)NC(=O)C2CC2)c1 | inactive
Cc1ccc(OC(=O)c2cccc(S(=O)(=O)N3CCCC3)c2)c(-n2nc3ccccc3n2)c1 | 3.66 µM (active)
COc1ccc(C(=O)N=c2nc3ccccn3s2)cc1 | 0.092 µM (active)
CCCN1CCC(=NNC(=O)CSc2cc(C)c(Br)cc2C)CC1 | inactive
CC(=O)Nc1ccc(Nc2cc(C)nc3c(-c4ccccc4)cnn23)cc1 | 0.116 µM (active)
CCOC(=O)c1cc(-c2ccccc2)sc1NC(=O)CC | inactive
CCCCC(=O)NC(c1ccc(Cl)cc1Cl)c1ccc2cccnc2c1O (stereo not drawn) | 20.6 µM (active)
N#C/C(=C\c1ccccc1[N+](=O)[O-])c1nc(C2CC2)cs1 | 23.1 µM (active)
NC(=NCc1ccccc1)c1cccc([N+](=O)[O-])c1 | inactive
Cc1ccc2oc(-c3ccc(C)c(NC(=S)NC(=O)c4cccs4)c3)nc2c1 | 4.61 µM (active)
Cc1ccc(C(=O)NCC(=O)N2CCCCCC2)cc1 | inactive
O=C(O)C1CC(=O)N(c2ccc(Br)cc2)C1 (stereo not drawn) | inactive
CCc1ccc(-n2cc(-c3ccc([N+](=O)[O-])cc3)[nH]c2=S)cc1 | inactive
CC(C)(C)c1nnc(SCC(=O)c2ccccc2)n(N)c1=O | inactive
CCOc1ccc(-c2cnc3ccccc3n2)cc1 | inactive
